From the supplement of paper PMC13380429

Tested on: Vero E6 infected with SARS-CoV-2
Test: inhibition of SARS-CoV-2 cytopathic effect; higher = more antiviral protection, active = above 15
Conditions: 48 h

Measured: inhibition of SARS-CoV-2 cytopathic effect

Cc1c(Cc2ccc3ccccc3n2)c2cc(F)ccc2n1CC(=O)O
inactive: 1 nM 1.64% | 8.33 nM -0.1% | 100 nM 0.44% | 833.33 nM -1.23% | 10000 nM -2.21%

Ic1cncc(OC[C@@H]2CCN2)c1
inactive: 1 nM 0.24% | 8.33 nM -0.44% | 100 nM 0.14% | 833.33 nM 1.07% | 10000 nM -0.56%

COC(=O)c1cc(OC)c2c(c1-c1c(C(=O)OC)cc(OC)c3c1OCO3)OCO2 [bifendate]
inactive: 1 nM 1.14% | 8.33 nM 2.56% | 100 nM 3.5% | 833.33 nM 1.43% | 10000 nM 1.73%

CN[C@@H](C)CC1CCCCC1 [propylhexedrine]
inactive: 1 nM -0.64% | 8.33 nM -5.27% | 100 nM -5.29% | 833.33 nM -6.1% | 10000 nM -8.06%

Cc1cc(Nc2cc(CN3CCOCC3)c3nc(C)c(Cc4ccc(Cl)cc4F)n3n2)n[nH]1
inactive: 1 nM -0.17% | 8.33 nM 1% | 100 nM -1.28% | 833.33 nM -6.68% | 10000 nM -11.6%

Cc1ccc(C(=O)c2ccc(CC(=O)O)n2C)cc1 [tolmetin]
inactive: 1 nM -2.48% | 8.33 nM -1.62% | 100 nM -1.05% | 833.33 nM -0.39% | 10000 nM 0.75%

C[C@@H]1CC[C@@]2(OC1)O[C@H]1C[C@H]3[C@@H]4CC=C5C[C@@H](O[C@@H]6O[C@H](CO)[C@@H](O[C@@H]7O[C@@H](C)[C@H](O)[C@@H](O)[C@H]7O)[C@H](O)[C@H]6O[C@@H]6O[C@@H](C)[C@H](O)[C@@H](O)[C@H]6O)CC[C@]5(C)[C@H]4CC[C@]3(C)[C@H]1[C@@H]2C [dioscin]
inactive: 1 nM -2.63% | 8.33 nM 0.88% | 100 nM -2.63% | 833.33 nM 0.22% | 10000 nM -12.2%

CN(C)Cc1cccc(N/C(=C2\C(=O)Nc3cc(C(N)=O)ccc32)c2ccccc2)c1
inactive: 1 nM -2.86% | 8.33 nM 2.55% | 100 nM 0.04% | 833.33 nM 2.08% | 10000 nM 2.55%

Nc1ncc2c(n1)CC(c1ccco1)CC2=O (stereo not given)
inactive: 1 nM 2.9% | 8.33 nM 3.51% | 100 nM 2.68% | 833.33 nM 4.74% | 10000 nM 3.17%

CCCCCCCCCCCCOS(=O)(=O)O [dodecyl-sulfate]
inactive: 1 nM -0.285% | 8.33 nM 1.83% | 100 nM 1.98% | 833.33 nM 0.175% | 10000 nM 0.47%

COc1ccc(-c2cc(=O)c3c(O)cc(O[C@@H]4O[C@H](CO[C@@H]5O[C@@H](C)[C@H](O)[C@@H](O)[C@H]5O)[C@@H](O)[C@H](O)[C@H]4O)cc3o2)cc1O [diosmin]
inactive: 1 nM 3.94% | 8.33 nM -0.11% | 100 nM -2.26% | 833.33 nM 4.64% | 10000 nM -2.85%

Cn1cc(C(F)(F)F)nc1-c1ccc(OCC(O)CNCCOc2ccc(O)c(C(N)=O)c2)cc1 (stereo not given)
inactive: 1 nM -0.25% | 8.33 nM -0.6% | 100 nM 0.3% | 833.33 nM -1.37% | 10000 nM 1.34%

COc1cccc2c1C(=O)c1c(O)c3c(c(O)c1C2=O)C[C@@](O)(/C(CO)=N/NC(=O)CCCCCN1C(=O)C=CC1=O)C[C@@H]3O[C@H]1C[C@H](N)[C@H](O)[C@H](C)O1 [aldoxorubicin]
inactive: 1 nM -2.6% | 8.33 nM -0.32% | 100 nM 0.6% | 833.33 nM 4.67% | 10000 nM -1.37%

Cc1csc(S(=O)(=O)N(CC(C)C)c2cc3c(cc2OCc2ccc(C(=O)O)cc2)CCC3)n1
inactive: 1 nM -2.46% | 8.33 nM -1.9% | 100 nM 3.16% | 833.33 nM 2.51% | 10000 nM 2.78%

C#CCN(C)Cc1ccccc1 [pargyline]
inactive: 1 nM 0% | 8.33 nM 0.65% | 100 nM -1.02% | 833.33 nM -1.01% | 10000 nM 2.9%

CC(=O)NCC(=O)N1[C@@H]2CC[C@H]1c1ccc(Nc3ncc(C(F)(F)F)c(NC4CCC4)n3)cc12
inactive: 1 nM -2.51% | 8.33 nM -1.15% | 100 nM -2.99% | 833.33 nM -4.63% | 10000 nM -15.4%

Cc1ccc(F)cc1C(=O)Nc1ccc(C(=O)N2Cc3cccn3Cc3ccccc32)c(Cl)c1 [lixivaptan]
inactive: 1 nM -2.22% | 8.33 nM 2.67% | 100 nM 2% | 833.33 nM 1.18% | 10000 nM -0.31%

CCOC(=O)[C@H](CCc1ccccc1)N[C@@H](C)C(=O)N1[C@H](C(=O)O)C[C@H]2CCCC[C@@H]21 [trandolapril]
inactive: 1 nM -1.1% | 8.33 nM -1.62% | 100 nM -0.26% | 833.33 nM -0.12% | 10000 nM 1.62%

C[C@]12CCC(=O)C=C1CC[C@@H]1[C@@H]2C(=O)C[C@]2(C)C(=O)CC[C@@H]12 [adrenosterone]
inactive: 1 nM 0.47% | 8.33 nM -2.37% | 100 nM 0.08% | 833.33 nM 1.4% | 10000 nM 2.11%

CCCCCCCCc1ccc(CCC(N)(CO)CO)cc1 [fingolimod]
active: 10000 nM 15.2%
inactive: 1 nM 0% | 8.33 nM 2.1% | 100 nM -0.53% | 833.33 nM -4%

NCCCC[C@H](N[C@@H](CCc1ccccc1)C(=O)O)C(=O)N1CCC[C@H]1C(=O)O [lisinopril]
inactive: 1 nM 0.42% | 8.33 nM 0.67% | 100 nM 0.78% | 833.33 nM 0.97% | 10000 nM 1.56%

CC(C)c1ccc(NC(=O)c2cccs2)c(-c2nc3ccccc3[nH]c2=O)c1
inactive: 1 nM -1.18% | 8.33 nM -0.5% | 100 nM 0.48% | 833.33 nM -0.61% | 10000 nM -1.09%

CCn1c(O)nnc1-c1ccc(Cl)cc1 [5-(4chlorophenyl)-4-ethyl-2,4-dihydro-3H-1,2,4-triazol-3-one]
inactive: 1 nM -1.14% | 8.33 nM -2.31% | 100 nM -1.83% | 833.33 nM 0.79% | 10000 nM 0.03%

CCC(C)SSc1ncc[nH]1 (stereo not given)
inactive: 1 nM -1.26% | 8.33 nM -14.1% | 100 nM 1.61% | 833.33 nM 2.44% | 10000 nM -1.36%

O=C(CCCCCCC(=O)Nc1ccccc1)NO [vorinostat]
inactive: 1 nM -0.07% | 8.33 nM 0.67% | 100 nM -0.77% | 833.33 nM -5.85% | 10000 nM -23.6%

CN(CCOP(=O)(O)O)C(=N)N [creatinol-phosphate]
inactive: 1 nM -1.02% | 8.33 nM 2.42% | 100 nM 0.89% | 833.33 nM -2.46% | 10000 nM -1.58%

Cn1c(NC[C@@H](N)Cc2ccccc2)nc(-c2ccncc2)c(-c2ccc3ccccc3c2)c1=O
inactive: 1 nM -0.22% | 8.33 nM 0.05% | 100 nM -0.08% | 833.33 nM 2.09%
active: 10000 nM 32.9%

CN1C(=O)N(c2cc(Cl)cc(Cl)c2)C(=O)[C@]12CN(Cc1cc(C(=O)O)cs1)C[C@H]2c1ccc(C#N)cc1
inactive: 1 nM -1.94% | 8.33 nM 0.44% | 100 nM 1.44% | 833.33 nM 0.49% | 10000 nM -0.22%

c1cnc(N2CCN(Cc3ccc4c(c3)OCO4)CC2)nc1 [piribedil]
inactive: 1 nM -0.1% | 100 nM 1.85% | 833.33 nM -0.64% | 10000 nM 0.85%
active: 8.33 nM 15.4%

CC(O)COC[C@H]1O[C@@H]2O[C@H]3[C@H](O)[C@@H](O)[C@@H](O[C@H]4[C@H](O)[C@@H](O)[C@@H](O[C@H]5[C@H](O)[C@@H](O)[C@@H](O[C@H]6[C@H](O)[C@@H](O)[C@@H](O[C@H]7[C@H](O)[C@@H](O)[C@@H](O[C@H]8[C@H](O)[C@@H](O)[C@@H](O[C@H]1[C@H](O)[C@H]2O)O[C@@H]8COCC(C)O)O[C@@H]7COCC(C)O)O[C@@H]6COCC(C)O)O[C@@H]5COCC(C)O)O[C@@H]4COCC(C)O)O[C@@H]3COCC(C)O (stereo partly drawn) [hydroxypropyl-beta-cyclodextrin]
inactive: 1 nM 1.48% | 8.33 nM -0.26% | 100 nM 1.56% | 833.33 nM 0.29% | 10000 nM 0.7%

C=C(C)CN1CC[C@]23c4c5ccc(O)c4O[C@H]2c2[nH]c4ccccc4c2C[C@@]3(O)C1C5
inactive: 1 nM 1.25% | 8.33 nM -1.87% | 100 nM 0.33% | 833.33 nM 0.21% | 10000 nM 1.05%

Oc1ccc(C2(c3ccccc3F)CCC(F)(F)CC2)cc1
inactive: 1 nM 1.54% | 8.33 nM -0.41% | 100 nM -0.21% | 833.33 nM -1.05% | 10000 nM 0%

Cn1cc(-c2ccc3c(c2)CCN3C(=O)Cc2cccc(C(F)(F)F)c2)c2c(N)ncnc21
active: 833.33 nM 32.5% | 10000 nM 27.7%
inactive: 1 nM 0.06% | 8.33 nM 0.68% | 100 nM 1.48%

CCOC(=O)NNc1ccc(N(CC)CC(C)O)nn1 (stereo not given) [cadralazine]
inactive: 1 nM -0.85% | 8.33 nM -0.3% | 100 nM -1.93% | 833.33 nM -1.81% | 10000 nM 0.1%

CO[C@@]1(NC(=O)C(C(=O)O)c2ccc(O)cc2)C(=O)N2C(C(=O)O)=C(CSc3nnnn3C)CO[C@@H]21 (stereo not given in full) [moxalactam]
inactive: 1 nM 1.45% | 8.33 nM -1.13% | 100 nM -0.85% | 833.33 nM -1.15% | 10000 nM 1.01%

O=C(OCCN1CCOCC1)c1cccnc1Nc1cccc(C(F)(F)F)c1 [morniflumate]
inactive: 1 nM -1.61% | 8.33 nM -3.25% | 100 nM -3.87% | 833.33 nM -4.12% | 10000 nM -5.47%
